# HT1080 IDH1KD tx: toxicity to HT-1080 IDH1 knockdown cells (counter line) | HT-1080 IDH1 knockdown viability, ATP luminescence, 48 h | Potency, µM (top dose mostly 46.1 µM), inactives show at the top dose activity, negative = toxicity, actives largely listed as cytotoxic | 360,000 tested, 2% active | AID 686971;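 also: potency is read from the fitted curve at half-maximal effect; 0% = DMSO wells and -100% = cell-free medium wells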
#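 Knockdown cells (IDH1KD HT-1080) received compounds 2 h after plating at 750 cells/well and were kept 48 h at 37 °C in 5% FBS RPMI. A CellTiter-Glo luminescence read gave % activity for curve fitting.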
# IL-1B inflam inh: blocks inflammasome-driven IL-1 beta release; THP-1 LPS/ATP IL-1B secretion, AlphaLISA, 16 h; stronger effect = lower value; activity change, % at 57.5 µM; 360,000 tested, 4.7% active; AID 743279; in the data active = activity change below about -50%; inconclusive = mostly about -30% to -49%
#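 Secreted IL-1B measured by AlphaLISA bead assay after 16 h compound exposure of THP-1 cells; compounds (final up to 57.5 uM) added 1 h before LPS (250 ng/mL) and ATP (1.25 mM) stimulation; lower signal means less secretion.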
# TDP1 cell CPT: DT40-hTDP1 cell growth loss with CPT; 420,000 tested, 12% active; chicken DT40 Tdp1-/-;hTDP1 cells + 20 nM CPT, ATP luminescence, 48 h; Potency, µM (series often up to 46.2 µM), for inactives: at the highest dose activity change, negative = growth inhibition, actives largely listed as inhibitors; also: potency is read from the fitted curve at half-maximal effect; nearly all actives have a fitted effect of over 55% in size
#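 Cell growth measured by CellTiter-Glo luminescence after a minimum 48 h, 37 C compound exposure with 20 nM CPT in Tdp1-knockout DT40 cells stably expressing hTDP1, seeded 400/well; qHTS titration format.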
# ALOX12 inh: inhibitors of human 12S-lipoxygenase ALOX12. P18054. purified 12hLO, xylenol orange hydroperoxide absorbance. Potency, µM (titrated, usually from 108 µM), for inactives: at the highest dose activity change, negative = inhibition, most hits filed as inhibitors. 580,000 tested, 1.1% active. AID 1671190; also: potency is read from the fitted curve at half-maximal effect
# Target sequence (P18054 whole entry, looked up): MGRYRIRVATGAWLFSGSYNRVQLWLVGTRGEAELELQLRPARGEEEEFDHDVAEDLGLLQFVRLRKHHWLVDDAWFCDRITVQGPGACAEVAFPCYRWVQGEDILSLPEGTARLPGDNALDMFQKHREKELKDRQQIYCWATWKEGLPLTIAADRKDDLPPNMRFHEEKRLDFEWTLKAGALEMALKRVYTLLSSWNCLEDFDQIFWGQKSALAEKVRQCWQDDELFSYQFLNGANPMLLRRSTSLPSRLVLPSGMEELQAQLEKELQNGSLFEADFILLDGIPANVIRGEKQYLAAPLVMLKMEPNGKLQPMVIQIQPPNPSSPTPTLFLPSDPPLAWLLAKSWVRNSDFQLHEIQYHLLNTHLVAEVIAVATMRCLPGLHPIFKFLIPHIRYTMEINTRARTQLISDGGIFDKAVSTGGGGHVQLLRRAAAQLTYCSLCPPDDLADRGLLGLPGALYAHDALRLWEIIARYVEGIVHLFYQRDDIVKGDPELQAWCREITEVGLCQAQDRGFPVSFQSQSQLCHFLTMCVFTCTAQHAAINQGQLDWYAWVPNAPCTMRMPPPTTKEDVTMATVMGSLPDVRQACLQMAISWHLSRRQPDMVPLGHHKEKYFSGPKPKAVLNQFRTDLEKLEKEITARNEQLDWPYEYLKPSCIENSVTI
#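 Hydroperoxide product was detected by ferrous iron/xylenol orange as the 573 to 405 nm absorbance ratio. Arachidonic acid at 40 uM (final) was turned over for 30 min at room temperature by 150 nM human 12hLO, pH 7.0 Hepes buffer, after 15 min compound preincubation.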
# TDP1 cell noCPT: qHTS for Inhibitors of human tyrosyl-DNA phosphodiesterase 1 (TDP1): qHTS in cells in absence of CPT; Potency, µM (doses to about 46.2 µM), without a hit: at the highest dose activity change, negative = growth inhibition, hits mostly inhibitors; DT40 Tdp1-/- hTDP1 cells, no CPT, ATP luminescence, 48 h; 420,000 tested, 15% active; also: potency is read from the fitted curve at half-maximal effect; nearly all actives have a fitted effect of over 55% in size
#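 Compound effects on proliferation are scored in DT40 Tdp1-/-;hTDP1 cells in the absence of CPT. ATP levels (CellTiter-Glo luminescence) are recorded after a ≥48 hr, 37 °C incubation.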
# HT1080-NT tox: kills 2HG-producing HT-1080-NT fibrosarcoma cells. 360,000 tested, 1.6% active. HT-1080-NT fibrosarcoma viability, CellTiter-Glo ATP luminescence, 48 h. AID 686970. Potency, µM (series often up to 46.1 µM), without a hit: top-dose activity, negative = less viability, usual class: cytotoxic;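 also: NT is the 2HG producing partner of a matched IDH1 knockdown line; potency is read from the fitted curve at half-maximal effect; 0% = DMSO-treated cells and -100% = media-only wells without cells; nearly all actives have a fitted effect of over 55% in size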
#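 A 48-hour cytotoxicity screen used HT-1080-NT cells plated 2 hours before compound delivery. ATP-based CellTiter-Glo luminescence measured viability, normalized to DMSO and no-cell controls.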
# * hit, by the source's call; ? = inconclusive; . = no result given; [ ] = remark or other dose. Only a selection was taken, and hits are over-represented in it overall. Unless noted, calls follow the shape of the dose curve; as a rule, active = well fitted curve in the direction sought with a large enough effect; inconclusive = small, poorly fitted or top-dose-only effect, or another doubt; inactive = no such curve, though single readings can be large; an effect the other way counts as inactive or inconclusive. Unless noted, % is scaled to controls: 0 for no effect and ±100 for the full control effect.
SMILES,HT1080 IDH1KD tx,IL-1B inflam inh,TDP1 cell CPT,ALOX12 inh,TDP1 cell noCPT,HT1080-NT tox
Cc1ccc(NCc2nnc(SCc3ccc(C#N)cc3)n2Cc2ccco2)c(C)c1,-17.3%,-8.0,?,?,23.1µM*,-9.8%
Cc1nn(Cc2ccccc2Cl)c(C)c1NC(=O)c1noc2c1CCCCC2,10µM*,-4.4,?,1.9%,?,-6.9%
Cc1cc([N+](=O)[O-])ccc1NCc1ccc2ccccc2c1,-9.5%,0.0,?,7.9%,18.4µM*,-24.5%
O=C(Nc1ccccc1F)c1cc(-c2ccco2)nc2ccccc12,-6.6%,10.0,?,?,?,-3.3%
O=C(NCCc1ccc(Cl)cc1)C1CCN(S(=O)(=O)c2ccc(Br)s2)CC1,-19.8%,-2.7,-29.3%,1.1%,?,-10.7%
COc1ccc(NC(=O)c2ccccc2NC(=O)CN2CCCCCC2)cc1,-1.0%,-12.2,?,8.3%,-25.6%,0.5%[9.24 µM]
COc1ccccc1NS(=O)(=O)c1cc(NC(=O)c2ccncc2)ccc1N1CCOCC1,0.6%,31.4,11.6µM*,9.7%,11.6µM*,2.2%
COc1cccc(/C(O)=C/c2nc3ccc(C(=O)NCCc4ccc(Cl)cc4)cc3[nH]c2=O)c1,?,28.1,6.51µM*,-18.4%,6.51µM*,18.4µM*
CCNc1ccc(Br)cc(C(=O)/C=C/c2ccc(Cl)cc2Cl)c1=O,?,-97.8*,10.3µM*,7.08µM*,9.2µM*,?
CC(=O)NCC(=O)N1CCCC(C(=O)c2ccc(Oc3ccccc3)cc2)C1 (stereo not drawn),-18.4%,-17.0,9.2µM*,-0.5%,?,0.8%
COc1ccc(CNc2nc3ccccc3n2CCN2CCCCC2)cc1,-20.8%,?,18.4µM*,?,20.6µM*,-18.0%
COc1cccc(OC)c1C(=O)C1CC(=O)Nc2c1c(C)nn2-c1cc(C)cc(C)c1 (stereo not drawn),.,.,.,7.5%,.,.
O=C(OCc1ccccc1)c1ccc2nccnc2c1,.,.,.,31.4%,.,.
CCOc1cccc(NC(=O)c2cccc(C)c2)c1,.,.,.,21.9%,.,.
CC(C)(C)NC(=O)CNC(=O)CCc1ncc(-c2ccc(Cl)cc2Cl)o1,.,.,.,-47.5%,.,.
CC(C)(C)OC(=O)C[C@@H]1C/C=C\C[C@H](CC(=O)N[C@H](CO)Cc2ccccc2)C(=O)N[C@H](Cc2ccccc2)COC1=O,-4.7%,12.1,-46.8%,?,13µM*,2.1%
CCCC(=O)NC(c1ccc(OC)cc1)c1ccc2cccnc2c1O (stereo not drawn),?,105.6,2.31µM*,-16.9%,2.59µM*,-27.6%
C=CCn1c(C)cc(C(=O)CSc2nc3ccccc3o2)c1C,-5.6%,-80.5*,16.4µM*,-10.8%,?,-3.2%
COc1ccc(Nc2cc(-n3ncc(C(C)=O)c3C)nc(C)n2)cc1,.,.,.,-2.7%,.,.
O=C(CN1CCN(c2ccccc2F)CC1)Nc1ccccc1F,18.8%,12.3,?,9.7%,-4.7%,8.8%
O=C(CSc1nc2ccccc2s1)Nc1cc(C(F)(F)F)ccc1Cl,.,.,.,-1.8%,.,.
CCN(c1ccccc1)S(=O)(=O)c1ccc2[nH]cc(C(=O)NC3CCCCC3)c(=O)c2c1,.,.,?,?,14.6µM*,.
COc1ccc(C2=NS(=O)(=O)N(C)C(C(=O)Nc3ccc(OC(F)(F)F)cc3)=C2)cc1,.,.,?,-27.0%,?,.
